# Source: PubChem (National Center for Advancing Translational Sciences (NCATS))
# Sampled rows, rich in hits. Any-hit rate of the full collection: about 11%.
# Coupling enz: counter-screen for Giardia aldolase inhibitors: coupling enzyme system; coupling enzyme system counterscreen, AmpLite Red fluorescence; activity change, negative = inhibition, % at 58.2 µM, hits read low; actives 0.67% (n = 290,000); in the data active means activity change below about -30%
#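 First, compound is pin-transferred into glyceraldehyde-3-phosphate coupling-enzyme reagent at 57.5 uM final and held 10 min at RT. Next, substrate, coupling system and AmpLite Red are added. After 20 min RT, fluorescence (525/598 nm) is read.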
# Sfp inh: Sfp phosphopantetheinyl transferase inhibition | Q9F4F7 | actives 3.5% (n = 310,000) | Potency, µM, without a hit: largest response in the series, negative = inhibition, actives largely listed as inhibitors | Biochemical Sfp PPTase activity, qHTS;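 further: the enzyme is Sfp with the accession as filed and its product quenches rhodamine fluorescence; potency means the concentration at half of the fitted maximal effect; 0% = enzyme reaction without inhibitor and -100% = no enzyme wells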
#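 Fluorescence-quenching assay: 15 nM Sfp-PPTase preincubated 15 min at room temperature with compound, then 5 uM rhodamine-CoA and 12.5 uM BHQ-2-labelled YbbR peptide added. Fluorescence (ex 525/em 598 nm) read at start and after 30 min; difference gives rate.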
# Tau fluor counter: counter-screen for tau fibril formation inhibitors; tau K18 P301L Alexa594 fluorescence, heparin fibrillization; Potency, µM (highest dose often 57.7 µM), inactives show top-dose activity change, negative = decrease; actives 0.93% (n = 280,000); further: potency means the concentration at half of the fitted maximal effect; nearly all actives have a fitted effect of over 55% in size
#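 Human tau K18 P301L (15 uM unlabeled, 0.24 uM Alexa 594-labeled) in 100 mM sodium acetate pH 7 with 20 uM heparin, 6 hr at 37 C. ThT 30 uM added, 1 hr ambient; Alexa 594 FP and total fluorescence read at 555/632 nm.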
# G9a block: blocks human histone lysine methyltransferase G9a. Q96KQ7. actives 8.8% (n = 350,000). Potency, µM (titrated, usually from 102 µM), inactives show top-dose activity, negative = inhibition, usual class: inhibitors. G9a H3K9 monomethylation, AlphaScreen, 2 h; further: potency means the concentration at half of the fitted maximal effect; nearly all actives have a fitted effect of over 75% in size
# Target sequence (Q96KQ7 913-1193 limits assumed): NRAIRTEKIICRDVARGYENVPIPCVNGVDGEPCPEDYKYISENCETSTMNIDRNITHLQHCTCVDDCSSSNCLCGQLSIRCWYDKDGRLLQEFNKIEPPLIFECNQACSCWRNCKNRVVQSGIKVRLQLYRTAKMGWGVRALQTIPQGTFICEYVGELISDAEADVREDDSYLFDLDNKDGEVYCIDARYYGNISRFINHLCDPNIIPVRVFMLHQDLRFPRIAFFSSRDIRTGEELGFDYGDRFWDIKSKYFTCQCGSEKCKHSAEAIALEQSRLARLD
#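 Readings reflect AlphaScreen signal from monomethyl-H3K9 antibody detection. HMT at 20 nM; substrate b-H3K9 500 nM; cofactor SAM 20 uM; 2 h RT reaction; compounds tested as titrations in qHTS with 15 min preincubation.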
# Tau fibril FP: tau fibrillization inhibition (FP) | P10636 | K18 P301L tau heparin fibrillization, Alexa594 FP, 6 h | Potency, µM (doses to about 57.7 µM), inactives show top-dose activity, negative = inhibition, usual class: inhibitors | actives 0.39% (n = 280,000) | AID 1468; further: potency means the concentration at half of the fitted maximal effect; nearly all actives have a fitted effect of over 55% in size
# Target sequence (P10636 561-689 P618L limits assumed): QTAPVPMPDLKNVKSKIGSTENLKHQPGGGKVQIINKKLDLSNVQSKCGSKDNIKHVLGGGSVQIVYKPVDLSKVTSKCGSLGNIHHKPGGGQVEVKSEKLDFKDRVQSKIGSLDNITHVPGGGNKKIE
#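 Read-out: fluorescence polarization of Alexa 594-labeled tau (0.24 uM), 555 nm excitation, 632 nm emission. Mixtures held 15 uM unlabeled K18 P301L, compound and 20 uM heparin, pH 7 acetate buffer, incubated 6 hr at 37 C.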
# Tau ThT inhib: blocks human tau fibril formation measured by thioflavin T | recombinant tau K18 P301L (four-repeat tau fragment), heparin-induced fibrillization, ThT fluorescence | Potency, µM (top dose mostly 57.4 µM), for inactives: top-dose activity, negative = inhibition, most hits filed as inhibitors | actives 2.1% (n = 270,000) | AID 1460; further: potency means the concentration at half of the fitted maximal effect; nearly all actives have a fitted effect of over 55% in size
#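 K18 P301L tau (15 uM + 0.24 uM Alexa 594-tagged), heparin 20 uM, NaOAc pH 7, 6 h 37 C; ThT 30 uM, 1 h RT, ex 450/em 510 nm.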
# * marks the source's active call; other numbers are inactive results; ? = inconclusive; nt = no result shown; ! = a repeat was not active; [ ] = remark or other dose. Unless noted, the call rests on the fitted dose curve; in most records, active means well fitted curve in the direction sought with a large enough effect; inconclusive means small, poorly fitted or top-dose-only effect, or another doubt; inactive means no such curve, though single readings can be large; an effect the other way counts as inactive or inconclusive. Unless noted, on the % scale 0 is the no-effect control and ±100 the full control effect.
SMILES,Coupling enz,Sfp inh,Tau fluor counter,G9a block,Tau fibril FP,Tau ThT inhib
C=CC(C1=CC(=O)C(OC)=CC1=O)c1ccc(O)cc1 (centres undefined),-35*,-75%,?,?,?,32µM*
COc1ccc(NC(=O)Cn2c(=O)n(-c3cccc(C)c3)c(=O)c3c2c2cc(C)ccc2n3C)cc1OC,nt,nt,-26%,-1%[59 µM],-11%,-18%
COCCSc1nnc(NS(=O)(=O)c2ccccc2)s1,2,-23%,15%,28µM*,9%,10%
O=C1[C@H]2[C@H]3[C@H](O)[C@H](O)C/C(=N/OC[C@@H](O)COCc4ccco4)[C@@H]3CC[C@@H]2C(=O)N1C1CCCCC1,3,0%,-18%[11.6 µM],nt,-2%[11.6 µM],-18%[11.5 µM]
O=C(N/N=C\c1cc([N+](=O)[O-])ccc1N1CCOCC1)c1ccccn1,4,45µM*,-16%,?,-9%,-13%
CCN(CC(=O)NCc1ccc(F)cc1)Cc1cc(=O)n2ccsc2n1,1,17%,-1%,45µM*,5%,-7%
COc1ccc(-n2c(=O)c3sc4ccccc4c3n(CC(=O)NC3CCCCC3)c2=O)cc1,nt,nt,-4%,8%[59 µM],-7%,1%
COc1ccc(NC(=O)NCCN2CCN(c3cccc(Cl)c3)CC2)cc1,-32*,?,-17%,10%[59 µM],12%,-17%
CCn1c(O)c(/C=N/N=C2CCCC2)c2ccc(C3=NNC(=O)CC3)cc21,1,16%,-14%,-18%,-11%,?
O=C(C1=COCCO1)N(Cc1nnc(-c2ccccc2Cl)o1)C1CC1,nt,nt,nt,28%[12.7 µM],nt,nt
Cc1c(C(=O)c2no[n+]([O-])c2C(=O)c2cnn(C)c2C)cnn1C,4,-20%,-19%,?,?,14µM*
CN(C)C=Nc1nonc1-c1ccccc1,5,10%,-7%,9%,4%,-5%
Cc1ccccc1OCC(=O)N/N=C/c1ccccn1,-1,-54%,-6%,-26%,-3%,-7%
CCN(CC)S(=O)(=O)c1ccc2c(c1)N(CC(=O)N1CCC(C(N)=O)CC1)C(=O)CO2,-1,5%,nt,24%[59 µM],nt,nt
COC(=O)C1=C(C)NC(C)=C(C(=O)OCCSc2ccccc2)[C@@H]1C,0,6%,16µM*[quencher],nt,10%,-19%
Nc1nnc(SCC(=O)N2CCN(Cc3ccccc3)CC2)s1,-1,-2%,-1%,45µM*,3%,1%
CCCNc1nc(NCc2ccccc2OC)c2cnn(C)c2n1,nt,nt,-23%,-27%[12.7 µM],-2%,-14%
COC/C=C/C1=CC2=CC(=O)C(C)(OC(=O)c3cnc4ccccc4n3)C(=O)C2=CN1Cc1ccccc1 (centres undefined),-14,-26%,?,-11%[12.7 µM],?,10µM*
COC(=O)C(c1cc(OC)c(O)c(OC)c1)(N1CCNC(C)C1)C(F)(F)F (centres undefined),-10,-14%,5%,10µM*,6%,-5%
CC/C=C\C/C=C\C/C=C\C/C=C\C/C=C\C/C=C\CCC(=O)O[C@H](COCCCCCCCCCCCCCCCC)COP(=O)([O-])OCC[N+](C)(C)C,-5,3%,-7%,nt,-8%,-11%
CCOC(=O)c1csc(NC(=O)CC2CCCC2)n1,0,15%,-6%,-4%,-3%,-7%
O=c1c(-c2ccccc2)c(O)c2cccc3c2n1CCC3,-3,15%,-13%,40µM*,-3%,-11%
CCOC(=O)CNC(=O)CSc1nnc(SCC(=O)NCC(=O)OCC)s1,0,?,-3%,18µM*,-5%,-1%
COc1cccc(NC(=O)C(=O)N/N=C(\C)CC(=O)Nc2ccc(NC(C)=O)cc2)c1,-1,10%,nt,71µM*,nt,nt
COc1cccc(OC)c1OCCNCCO,0,2%,0%,5%[59 µM],-7%,-2%
SMILES,Coupling enz,Sfp inh,Tau fluor counter,G9a block,Tau fibril FP,Tau ThT inhib
C=CCc1ccccc1OCCSc1nc(-c2cccs2)nc2cc(=O)[nH]n12,nt,nt,-12%,18%[59 µM],-16%,-12%
O=C(CSc1nc2ccsc2c(=O)n1Cc1ccccc1F)NCc1ccccc1Cl,nt,nt,-14%,4%[59 µM],-10%,2%
COc1cccc(-c2nc(-c3ccc4c(c3)-c3ccccc3S4(=O)=O)c(-c3ccccc3)[nH]2)c1OC,-1,-4%,-17%,?,-2%,-12%
CC[C@H](C)[C@@H]1NC(=O)c2cc([N+](=O)[O-])cc(F)c2NCCCC[C@@H](C(N)=O)NC(=O)[C@H](CC(N)=O)NC1=O,1,7%,-8%,?,-9%,-5%
Cc1noc(NS(=O)(=O)c2ccc(N/C=C\C(=O)c3ccc(Br)cc3)cc2)c1C,14,71µM*,-25%,nt,-2%,13µM*
CCc1cc2ccccc2nc1SCC(=O)Nc1cc(OC)c(OC)cc1C(=O)O,11,?,9%,?,3%,11%
CC(/C=C(\NC(=O)c1ccccc1)C(=O)N=Nc1c(O)[nH]c2ccc(C)cc12)=C\c1ccccc1,0,9%,?,30%[59 µM],-3%,20µM*
O=C(CN1CCN(C2CCCCC2)CC1)Nc1cccc2ccccc12,2,79µM*,-6%,11µM*,-5%,-6%
CCCC1=NN2C(=N)/C(=C\c3cc(C)n(-c4cc(C)cc(C)c4)c3C)C(=O)N=C2S1,15,20µM*,1%,5%[59 µM],-2%,?
O=C(C[n+]1cc(-c2ccc(Cl)cc2)n2c1CCC2)Nc1nc(-c2ccc(F)cc2)cs1,-1,45µM*,-26%,?,-14%,?
COc1ccc(NC(=O)/C=N/O)cc1,2,6%,-3%,-9%,4%,-10%
CCN(CC)CCN(C(=O)c1ccc(C(=O)c2ccccc2)cc1)c1nc2cc3c(cc2s1)OCO3,-3,-10%,nt,40µM*,nt,nt
COC(=O)c1c(NC(=S)Nc2ccc(F)cc2[N+](=O)[O-])sc2c1CCCCC2,2,14µM*,-12%,35µM*,3%,-9%
CCNc1nc(NCC)nc(N/N=C/c2cc(OC)c(OC)c(OC)c2)n1,-2,10%,-9%,11%,-4%,-17%
O=c1ccsn1Cc1ccccc1,-3,0.63µM*,-17%,?,14µM*,10µM*
Cc1ccc(CN2CCSc3ccc(C(=O)NCc4ccco4)cc32)cc1,-2,7%,?,71µM*,6%,-16%
COc1ccc(-c2nc(C#N)c(N3CCN(c4ccccc4)CC3)o2)cc1,0,-25%,?,8.9µM*,3%,?
CC1CCCN(S(=O)(=O)c2cc3c(cc2Cl)NC(=O)CO3)C1 (centres undefined),nt,nt,?,-9%[59 µM],11%,-7%
N#Cc1cccc(S(=O)(=O)NCc2nnc3ccccn23)c1,nt,nt,nt,17%[12.7 µM],nt,nt
